# Laboratory results from PubChem BioAssay (Tox21).
# A number with no mark means an inactive call. Records with an inconclusive call do not appear. Where a call stands in place of a potency, no number is given. Activity calls are given as the source filed them. Unless noted, calls come from the whole dose curve; as a rule, active = well fitted curve in the direction sought with a large enough effect in the repeat runs; inconclusive = weak or mixed curves; inactive = no such curve, though single readings can be large; an effect the other way counts as inactive or inconclusive.
# Legend:
# [1] = A CellTox Green Cytotoxicity Assay to monitor cytotoxicity in HepG2 cells - 8 hour (AID 1224890); note: nearly all actives have a fitted effect of over 45% in size; note: potency is the fitted concentration of half-maximal effect
# Summary of the method: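 Measurements at 0, 8, 16, 24, 32 and 40 h of treatment captured CellTox Green fluorescence in HepG2 cells that had been co-plated with reagent and preincubated 5 h at 37 C/5% CO2.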
# [2] = qHTS assay to identify small molecule antagonists of the estrogen receptor alpha (ER-alpha) signaling pathway using the BG1 cell line in the presence of 0.1 nM 17-beta-estradiol - cell viability counter screen (AID 1259241); note: nearly all actives have a fitted effect of over 40% in size
# Summary of the method: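 The cell line endogenously expresses full-length ER-alpha and carries four EREs driving luciferase. Cells are cultured 5 days hormone-free, treated 22 hr with compounds and 0.1 nM estradiol, then viability is read by fluorescence.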
# [3] = qHTS assay to identify small molecule antagonists of the androgen receptor (AR) signaling pathway using the MDA cell line in the presence of 0.5 nM R1881 - cell viability counter screen (AID 1259242); note: nearly all actives have a fitted effect of over 45% in size
# Summary of the method: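 Concentration-response screen of compounds for toxicity in MDA-kb2 reporter cells: 16 hr at 37C with 0.5 nM R1881, endpoint live-cell protease fluorescence measured in the reporter wells.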
# [4] = qHTS assay to identify small molecule phospholipidosis (PLD) inducers (AID 1259344; active = well fitted curve in the direction sought with a large enough effect; an effect the other way counts as inactive or inconclusive)
# Summary of the method: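 Accumulated phospholipid, stained red by LipidTOX during 24 h compound treatment of HepG2 cells at 37 C, is quantified from images as pit number and intensity, normalised per cell using Hoechst-stained nuclei.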
# [5] = qHTS assay to identify small molecule HDAC inhibitors (AID 1259364); note: potency is the fitted concentration of half-maximal effect;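 note: wild-type HCT-116 cells with endogenous class I/II HDAC activity; nearly all actives have a fitted effect of over 45% in size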; for activity change, negative = inhibition: top concentration of the series differs between compounds
# Summary of the method: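 Screening used wild-type human colon HCT-116 cells incubated overnight, dosed with compounds for 2 hours, and assayed with a homogeneous luminogenic HDAC I/II reagent for 30 minutes at room temperature.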
# [6] = qHTS assay to identify small molecule HDAC inhibitors - cell viability counter screen (AID 1259365); note: series mostly up to about 92 µM; nearly all actives have a fitted effect of over 50% in size
# Summary of the method: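 Viability readout: CellTiter-Glo luminescence. Wild-type HCT-116 cells, 2hr compound treatment following overnight attachment at 37 C.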
# [7] = qHTS assay to identify small molecule agonists of the sonic hedgehog signaling (Shh) pathway - cell viability counter screen (AID 1259366); note: nearly all actives have a fitted effect of over 50% in size
# Summary of the method: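 Viability measured fluorometrically (CellTiter-Fluor, 1hr, 37C) in 3T3 Gli1-Luc reporter cells after 23hr compound exposure within a 24hr incubation at 37C/5% CO2.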
# [8] = qHTS assay to identify small molecule antagonists of the sonic hedgehog signaling (Shh) pathway - cell viability counter screen (AID 1259367); note: nearly all actives have a fitted effect of over 55% in size
# Summary of the method: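 CellTiter-Fluor signal in conditioned medium-stimulated 3T3 Gli1-Luc cells, 23 hr compound exposure, 37C.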
# [9] = qHTS assay to identify small molecule antagonists of the sonic hedgehog signaling (Shh) pathway (AID 1259369; calls by dose curve; note: nearly all actives have a fitted effect of over 45% in size)
# Summary of the method: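 NIH/3T3 stable Gli1-Luc clone, 2,000 cells/well, 4hr settle; cpd + conditioned medium 24hr; Luc reagent 30min RT; luminescence.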
# [10] = target: Estrogen receptor beta (Homo sapiens) (UniProt Q92731); experiment: qHTS assay to identify small molecule agonists of the estrogen receptor beta (ER-beta) signaling pathway (AID 1259377; active = well fitted activation curve with a large enough effect in the signal ratio in the repeat runs, not every such curve was filed as active; the % refers to the signal ratio)
# Estrogen receptor beta (Homo sapiens), sequence (Q92731 whole entry, looked up): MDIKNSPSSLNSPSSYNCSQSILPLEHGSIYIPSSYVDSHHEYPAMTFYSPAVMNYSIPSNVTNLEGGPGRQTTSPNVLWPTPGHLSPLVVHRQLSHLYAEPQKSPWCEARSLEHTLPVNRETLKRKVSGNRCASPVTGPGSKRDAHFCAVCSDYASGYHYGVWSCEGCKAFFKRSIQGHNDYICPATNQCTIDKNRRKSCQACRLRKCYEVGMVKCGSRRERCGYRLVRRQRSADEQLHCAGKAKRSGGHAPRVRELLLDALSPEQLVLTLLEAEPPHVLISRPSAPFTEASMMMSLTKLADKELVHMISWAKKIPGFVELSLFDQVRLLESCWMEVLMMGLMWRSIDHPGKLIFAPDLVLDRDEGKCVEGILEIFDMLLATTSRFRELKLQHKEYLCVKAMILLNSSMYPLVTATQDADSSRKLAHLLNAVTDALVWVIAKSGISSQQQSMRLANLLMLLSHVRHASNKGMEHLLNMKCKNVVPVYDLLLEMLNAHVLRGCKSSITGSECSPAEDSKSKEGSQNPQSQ
# Summary of the method: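 A UAS-controlled beta-lactamase reporter in ER-beta-UAS-bla HEK293T cells reports receptor activation. Compounds act for 16 hr at 37C in 2% charcoal-stripped serum, and a FRET substrate is read by fluorescence after 2 hours.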
# [11] = target: Estrogen receptor beta (Homo sapiens) (UniProt Q92731); experiment: qHTS assay to identify small molecule antagonists of the estrogen receptor beta (ER-beta) signaling pathway (AID 1259378; active = well fitted inhibition curve with a large enough effect in the signal ratio in the repeat runs, not every such curve was filed as active; the % refers to the signal ratio)
# Summary of the method: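 Antagonist mode: compounds added to beta-lactamase reporter HEK293T ER-beta-UAS cells stimulated with E2 (1nM final), 16 hr at 37C. LiveBLAzer B/G FRET substrate, 2 hours room temperature, fluorescence read-out.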
# [12] = qHTS assay to identify small molecule agonists of the androgen receptor (AR) signaling pathway in the presence of an antagonist - cell viability counter screen (AID 1259379);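 note: MDA-kb2 human breast cancer cells carrying an MMTV luciferase reporter; series mostly up to about 92 µM; nearly all actives have a fitted effect of over 25% in size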
# Summary of the method: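 MDA-kb2 viability measured by CellTiter-Fluor fluorescence in the same wells as the luciferase signal; nilutamide 3.0uM final; 15-point compound titration; 16 hr at 37C.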
# [13] = qHTS assay to identify small molecule agonists of the estrogen receptor beta (ER-beta) signaling pathway - cell viability counter screen (AID 1259380); note: nearly all actives have a fitted effect of over 30% in size
# Summary of the method: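 Measured: luminescence from CellTiter-Glo after 30 min at room temperature, added to wells already read for the LiveBLAzer FRET reporter (2 hr substrate); ER-beta-UAS-bla HEK293T cells had 16 hr compound treatment at 37C, 5% CO2.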
# [14] = qHTS assay to identify small molecule antagonists of the estrogen receptor beta (ER-beta) signaling pathway - cell viability counter screen (AID 1259382);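 note: HEK293T cells carrying ER-beta-UAS-bla reporter stimulated with estradiol; series mostly up to about 92 µM; nearly all actives have a fitted effect of over 55% in size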
# Summary of the method: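 Readout: luminescence, CellTiter-Glo, same wells as bla assay. System: ER-beta-UAS-bla GripTite HEK293T, 2% charcoal-stripped FBS. Exposure: compounds plus 1nM 17-beta-estradiol, 16 hr, 37C.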
# [15] = qHTS assay to identify small molecule agonists or antagonists of the thyroid stimulating hormone receptor (TSHR) signaling pathway - wild type cell line counter screen (AID 1259384; calls by dose curve)
# Summary of the method: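 Counter screen in untransfected Hek293: compounds (15-point titration, triplicate) plus phosphodiesterase inhibitor Ro20-1724 added after 18 h plating; 30 min RT. Intracellular cAMP via competitive d2/cryptate immunoassay, 1 h incubation.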
# [16] = qHTS assay to identify small molecule agonists of the sonic hedgehog signaling (Shh) pathway (AID 1259368; calls by dose curve;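 note: NIH/3T3-derived 3T3Gli1-Luc cells carrying a stable Gli1-driven firefly luciferase reporter; series mostly up to about 92 µM; nearly all actives have a fitted effect of over 15% in size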)
# Summary of the method: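 Hedgehog pathway agonism scored by increased firefly luciferase luminescence in 3T3Gli1-Luc cells treated 24 hr at 37 C; detection used a 30 min room-temperature reagent incubation.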
# [17] = target: Estrogen receptor (Homo sapiens) (UniProt P03372); experiment: qHTS assay to identify small molecule agonists of the estrogen receptor alpha (ER-alpha) signaling pathway in the presence of an antagonist (AID 1259383; calls by dose curve; note: top concentration of the series differs between compounds; nearly all actives have a fitted effect of over 15% in size)
# Estrogen receptor (Homo sapiens), sequence (P03372 whole entry, looked up): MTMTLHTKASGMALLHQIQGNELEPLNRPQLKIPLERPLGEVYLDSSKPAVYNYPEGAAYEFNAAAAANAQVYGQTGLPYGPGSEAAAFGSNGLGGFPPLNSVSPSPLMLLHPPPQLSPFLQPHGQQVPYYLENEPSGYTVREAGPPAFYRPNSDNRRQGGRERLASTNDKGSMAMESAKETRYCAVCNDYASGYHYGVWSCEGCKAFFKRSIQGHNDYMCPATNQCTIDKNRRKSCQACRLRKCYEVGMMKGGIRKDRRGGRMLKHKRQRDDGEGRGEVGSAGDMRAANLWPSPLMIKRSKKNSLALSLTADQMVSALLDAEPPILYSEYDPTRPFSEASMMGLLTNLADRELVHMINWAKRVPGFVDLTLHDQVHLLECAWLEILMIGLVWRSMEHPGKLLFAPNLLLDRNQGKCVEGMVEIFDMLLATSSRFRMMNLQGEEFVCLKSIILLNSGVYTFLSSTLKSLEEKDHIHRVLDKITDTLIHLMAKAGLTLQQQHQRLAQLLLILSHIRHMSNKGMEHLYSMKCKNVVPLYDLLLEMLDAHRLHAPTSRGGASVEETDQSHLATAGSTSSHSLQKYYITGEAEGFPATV
# Summary of the method: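 Quantitative HTS confirmation: compounds titrated at 15 concentrations onto estrogen-deprived VM7Luc4E2 cells carrying a four-ERE luciferase construct, with ICI-182,780 present at 10.0nM final. Signal is luminescence after 22hr exposure.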
# [18] = target: Estrogen receptor (Homo sapiens) (UniProt P03372); experiment: qHTS assay to identify small molecule antagonists of the estrogen receptor alpha (ER-alpha) signaling pathway using the BG1 cell line in the presence of 0.1 nM 17-beta-estradiol (AID 1259244); note: nearly all actives have a fitted effect of over 50% in size
# Summary of the method: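 Compounds were tested against 0.1 nM (final) 17beta-estradiol in VM7Luc4E2 cells, which express full-length ER-alpha and an ERE-luciferase reporter; luminescence was recorded following 22 h exposure.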
smiles,measurement,setting,value
NCCC(O)(P(=O)(O)O)P(=O)(O)O,Potency,[1],inactive
same,Potency,[2],inactive
same,outcome,[3],inactive
same,outcome,[4],inactive
same,Potency,[5],inactive
same,outcome,[6],inactive
same,Potency,[7],inactive
same,Potency,[8],inactive
same,Potency,[9],inactive
same,outcome,[10],inactive
same,Potency,[11],inactive
same,Potency,[12],inactive
same,Potency,[13],inactive
same,outcome,[14],inactive
same,outcome,[15],inactive
O=c1[nH]c(=O)n([C@H]2C[C@H](O)[C@@H](CO)O2)cc1C(F)(F)F,Potency,[1],inactive
same,Potency,[2],inactive
same,outcome,[3],inactive
same,outcome,[4],inactive
same,Potency,[5],inactive
same,outcome,[6],inactive
same,Potency,[7],inactive
same,Potency,[16],inactive
same,Potency,[9],inactive
same,outcome,[10],inactive
same,Potency,[12],inactive
same,Potency,[13],inactive
same,outcome,[14],inactive
same,Potency,[17],inactive
same,outcome,[15],inactive
CS(=O)(=O)c1ccc([C@@H](O)[C@@H](CF)NC(=O)C(Cl)Cl)cc1,Potency,[1],inactive
same,Potency,[2],inactive
same,outcome,[3],inactive
same,outcome,[4],inactive
same,Potency,[5],inactive
same,outcome,[6],inactive
same,Potency,[8],inactive
same,Potency,[16],inactive
same,Potency,[12],inactive
same,outcome,[14],inactive
same,Potency,[17],inactive
same,outcome,[15],inactive
C=CC(C)(O)CC/C=C(\C)CCC=C(C)C (stereo unspecified),Potency,[1],19.5 µM (active)
same,Potency,[2],inactive
same,outcome,[3],inactive
same,outcome,[4],inactive
same,Potency,[5],inactive
same,outcome,[6],inactive
same,Potency,[7],inactive
same,Potency,[8],inactive
same,Potency,[9],inactive
same,outcome,[10],inactive
same,Potency,[11],inactive
same,Potency,[12],inactive
same,outcome,[14],inactive
COc1ccc2nc(NC(=O)Nc3ccccc3)sc2c1,Potency,[1],inactive
same,Potency,[2],inactive
same,outcome,[3],inactive
same,outcome,[4],inactive
same,Potency,[5],3.35 µM (active)
same,outcome,[6],inactive
same,Potency,[7],inactive
same,Potency,[8],inactive
same,Potency,[16],inactive
same,Potency,[9],inactive
same,Potency,[12],inactive
same,outcome,[15],inactive
O=C(O)c1ccccc1Nc1cc(Cl)ccc1C(=O)O,cytotoxicity increase,[1],7.19% [at 15.8 µM]
same,"activity change, negative = cytotoxicity",[2],-25.8% [at 19 µM]
same,"viability change, negative = cytotoxic",[3],-0.133% [at 19 µM]
same,PLD induction,[4],-4.32% [at 7.66 µM]
same,"activity change, negative = inhibition",[5],-1.95% [at 19 µM]
same,"activity change, negative = cytotoxicity",[6],-5.17% [at 19 µM]
same,activity change,[16],"-0.0136% [at 18.9 µM, stronger effect = higher value]"
same,activation,[10],0.616% [at 19 µM]
same,"activity change, negative = cytotoxicity",[12],-0.898% [at 19 µM]
same,"activity change, negative = cytotoxicity",[13],-3.75% [at 19 µM]
same,"activity change, negative = cytotoxicity",[14],-13.6% [at 19 µM]
same,activation,[17],-1.25% [at 19 µM]
same,cAMP activity change,[15],0.0654% [at 18.9 µM]
CC1=CC(=O)CC(C)(C)C1=O,Potency,[1],inactive
same,Potency,[2],inactive
same,outcome,[3],inactive
same,Potency,[18],inactive
same,outcome,[6],inactive
same,Potency,[16],inactive
same,Potency,[9],inactive
same,outcome,[10],inactive
same,Potency,[11],inactive
same,Potency,[12],inactive
same,Potency,[13],inactive
same,outcome,[14],inactive
same,Potency,[17],inactive
same,outcome,[15],inactive
CC1(C)S[C@@H]2[C@H](NC(=O)C(C(=O)O)c3ccccc3)C(=O)N2[C@H]1C(=O)O (stereo partly specified),Potency,[1],inactive
same,Potency,[2],inactive
same,outcome,[3],inactive
same,outcome,[4],inactive
same,Potency,[5],inactive
same,outcome,[6],inactive
same,Potency,[7],inactive
same,Potency,[8],inactive
same,Potency,[16],inactive
same,Potency,[9],inactive
same,outcome,[10],inactive
same,Potency,[11],inactive
same,Potency,[12],inactive
same,Potency,[13],inactive
same,outcome,[14],inactive
Cc1nnc(SCC2=C(C(=O)O)N3C(=O)[C@@H](NC(=O)Cn4cnnn4)[C@H]3SC2)s1,Potency,[1],inactive
same,Potency,[2],inactive
same,outcome,[3],inactive
same,outcome,[4],inactive
same,Potency,[5],inactive
same,outcome,[6],inactive
same,Potency,[7],inactive
same,Potency,[8],inactive
same,Potency,[16],inactive
same,Potency,[9],inactive
same,outcome,[10],inactive
same,Potency,[11],inactive
same,Potency,[12],inactive
same,Potency,[13],inactive
same,outcome,[14],inactive
same,Potency,[17],inactive
same,outcome,[15],inactive
